Test results published in PubChem BioAssay (NCI).
About 79,000 compounds went through this panel and 15% of them were active in at least one assay; those are over-represented in the sample as a whole. Active and inactive are the calls of the source. No stated cut-off is given here; in the data, active means growth inhibition above about 70%; inactive means the rest.

Tests used:
[1] = NCI Yeast Anticancer Drug Screen. Data for the rad52 strain (AID 147);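 further: 0% = growth of vehicle-treated control cultures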; conditions: S. cerevisiae rad52 mutant growth inhibition, stronger effect = higher value
Method in brief: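 Read-out: growth inhibition versus vehicle-treated controls. Cells were a DNA repair-deficient yeast strain treated with compounds.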

[2] = NCI Yeast Anticancer Drug Screen. Data for the rad50EPP+ strain (AID 151);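 further: 0% = growth of vehicle-treated control cultures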; conditions: S. cerevisiae rad50 mutant strain, stronger effect = higher value
Method in brief: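 Growth inhibition read against vehicle controls in rad50EPP+ yeast, a strain altered in DNA damage repair, after compound exposure.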

[3] = NCI Yeast Anticancer Drug Screen. Data for the mgt1 strain (AID 153); conditions: S. cerevisiae mgt1 mutant growth inhibition, stronger effect = higher value
Method in brief: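 mgt1 yeast grown with test compound; read-out is growth inhibition versus vehicle-treated cultures.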

[4] = NCI Yeast Anticancer Drug Screen. Data for the rad50 strain (AID 155);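 further: 0% = growth of vehicle-only cultures of the same strain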; conditions: S. cerevisiae rad50 strain growth inhibition, stronger effect = higher value
Method in brief: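 Genetically altered yeast (DNA repair pathway); compound treatment; growth inhibition vs vehicle ctrl.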

[5] = NCI Yeast Anticancer Drug Screen. Data for the mec2-1 strain (AID 157); conditions: S. cerevisiae mec2-1 strain, stronger effect = higher value
Method in brief: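 Yeast mec2-1 mutant treated with compound. Readout: growth inhibition vs vehicle controls.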

[6] = NCI Yeast Anticancer Drug Screen. Data for the rad14 strain (AID 159);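 further: 0% = growth of vehicle-treated control cultures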; conditions: S. cerevisiae rad14 strain growth inhibition, stronger effect = higher value
Method in brief: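 Test compounds were applied to a repair-deficient yeast strain. Its growth was then compared with that of cultures given vehicle alone, and inhibition was expressed relative to those controls.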

[7] = NCI Yeast Anticancer Drug Screen. Data for the sgs1 mgt1 strain (AID 161);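 further: 0% = growth of cultures given vehicle only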; conditions: S. cerevisiae sgs1 mgt1 strain, stronger effect = higher value
Method in brief: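 Read-out: growth inhibition vs vehicle controls. Cells: mutant yeast strain deficient in DNA damage repair.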

[8] = NCI Yeast Anticancer Drug Screen. Data for the CLN2oe strain (AID 163);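 further: 0% = growth of vehicle-only control cultures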; conditions: S. cerevisiae CLN2oe strain, stronger effect = higher value
Method in brief: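 Read-out: yeast growth inhibition, expressed relative to vehicle-only controls. The strain bears an engineered cell-cycle alteration.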

[9] = NCI Yeast Anticancer Drug Screen. Data for the cln2 rad14 strain (AID 165);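 further: 0% = growth equal to vehicle treated cultures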; conditions: S. cerevisiae cln2 rad14 strain, stronger effect = higher value
Method in brief: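 cln2 rad14 yeast strain; compound exposure; growth inhibition read vs vehicle controls.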

[10] = NCI Yeast Anticancer Drug Screen. Data for the bub3 strain (AID 167); conditions: S. cerevisiae bub3 mutant strain, stronger effect = higher value
Method in brief: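 Yeast carrying a defined mutation is treated with each compound, and growth is compared with that of vehicle-exposed cells to give inhibition.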

[11] = NCI Yeast Anticancer Drug Screen. Data for the wt2 strain (AID 169);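 further: 0% = growth of vehicle-treated yeast cultures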; conditions: S. cerevisiae wt2 strain growth inhibition, stronger effect = higher value
Method in brief: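 Read-out: growth inhibition versus vehicle-treated control cultures after compound exposure of the yeast strain.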

[12] = NCI Yeast Anticancer Drug Screen. Data for the mlh1 strain (AID 171);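 further: 0% = growth of vehicle-treated control cultures of the same strain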; conditions: S. cerevisiae mlh1 strain growth inhibition, stronger effect = higher value
Method in brief: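 Read-out: growth inhibition versus vehicle controls. Strain: engineered yeast with a defined DNA repair or cell cycle defect, compound-treated.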

[13] = NCI Yeast Anticancer Drug Screen. Data for the sgs1 strain (AID 173);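 further: 0% = growth of vehicle-only control cultures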; conditions: S. cerevisiae sgs1 mutant, stronger effect = higher value
Method in brief: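 Read-out: yeast growth inhibition relative to vehicle controls, following compound exposure of a strain with a defined DNA repair/cell cycle alteration.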

[14] = NCI Yeast Anticancer Drug Screen. Data for the mlh1 rad18 strain (AID 175); conditions: S. cerevisiae mlh1 rad18 strain growth inhibition, stronger effect = higher value
Method in brief: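 Yeast w/ defined DNA-repair lesions; compound exposure; growth vs vehicle controls → % inhibition.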

[15] = NCI Yeast Anticancer Drug Screen. Data for the rad18 strain (AID 177); conditions: S. cerevisiae rad18 mutant growth inhibition, stronger effect = higher value
Method in brief: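 Readout: growth inhibition vs vehicle controls. Cells: genetically altered yeast strain, DNA repair defect.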

[16] = NCI Yeast Anticancer Drug Screen. Data for the wt1 strain (AID 149);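 further: 0% = growth of vehicle-treated wt1 cultures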; conditions: S. cerevisiae wt1 strain (SPY 50644) growth inhibition, stronger effect = higher value
Method in brief: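 wt1 yeast, compound-treated; % growth inhibition vs vehicle control.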

[17] = at 5.0 µM (retest, dose inferred, filed as 0.5)
[18] = at 50.0 µM (retest, dose inferred, filed as 5.0)

Measured: growth inhibition

CC(=O)O/N=C1C=C/C(=C(/C#N)c2ccccc2)C=C/1C
active: [1]; at 33.0 µM 99% | [1]; at 100.0 µM 96% | [2]; at 3.7 µM 81% | [2]; at 11.0 µM 95% | [2]; at 33.0 µM 97% | [2]; at 100.0 µM 94% | [3]; at 11.0 µM 75% | [3]; at 33.0 µM 99% | [3]; at 100.0 µM 96% | [4]; at 33.0 µM 98% | [4]; [18] 98% | [4]; at 50.0 µM 99.5% | [4]; at 100.0 µM 94% | [5]; at 33.0 µM 99% | [5]; [18] 98% | [5]; at 50.0 µM 99.5% | [5]; at 100.0 µM 96% | [6]; at 33.0 µM 99% | [6]; at 100.0 µM 96% | [7]; [17] 77% | [7]; [18] 99% | [7]; at 50.0 µM 99.2% | [8]; at 33.0 µM 99% | [8]; at 100.0 µM 96% | [9]; [18] 98% | [9]; at 50.0 µM 99% | [10]; at 33.0 µM 99% | [10]; [18] 99% | [10]; at 50.0 µM 99.5% | [10]; at 100.0 µM 91% | [11]; at 33.0 µM 99% | [11]; at 100.0 µM 96% | [12]; at 33.0 µM 99% | [12]; at 100.0 µM 95% | [13]; at 11.0 µM 94% | [13]; at 33.0 µM 99% | [13]; at 100.0 µM 95% | [14]; [18] 98% | [14]; at 50.0 µM 98.8% | [15]; at 33.0 µM 99% | [15]; at 100.0 µM 95%
inactive: [1]; at 1.2 µM 6% | [1]; at 3.7 µM 15% | [1]; at 11.0 µM 63% | [2]; at 1.2 µM 43% | [3]; at 1.2 µM 2% | [3]; at 3.7 µM 6% | [4]; at 1.2 µM 5% | [4]; at 3.7 µM 10% | [4]; [17] 41% | [4]; at 11.0 µM 37% | [5]; at 1.2 µM -1% | [5]; at 3.7 µM 4% | [5]; [17] 16% | [5]; at 11.0 µM 19% | [6]; at 1.2 µM 1% | [6]; at 3.7 µM 7% | [6]; at 11.0 µM 25% | [8]; at 1.2 µM -6% | [8]; at 3.7 µM 0% | [8]; at 11.0 µM 16% | [9]; [17] 4% | [10]; at 1.2 µM -8% | [10]; at 3.7 µM -11% | [10]; [17] 0% | [10]; at 11.0 µM 4% | [11]; at 1.2 µM 2% | [11]; at 3.7 µM 7% | [11]; at 11.0 µM 65% | [12]; at 1.2 µM 3% | [12]; at 3.7 µM 8% | [12]; at 11.0 µM 53% | [13]; at 1.2 µM 21% | [13]; at 3.7 µM 54% | [14]; [17] 49% | [15]; at 1.2 µM 12% | [15]; at 3.7 µM 26% | [15]; at 11.0 µM 56%

COC(=O)C(Cc1c[nH]c2ccccc12)N1CN(C)c2ccccc2C1=O (stereo unspecified)
inactive: [1]; at 1.2 µM 7% | [1]; at 3.7 µM 2% | [1]; at 11.0 µM 0% | [1]; at 33.0 µM 3% | [16]; at 1.2 µM 7% | [16]; at 3.7 µM -3% | [16]; at 11.0 µM -4% | [16]; at 33.0 µM -4% | [16]; at 100.0 µM 60% | [3]; at 1.2 µM 49% | [3]; at 3.7 µM -1% | [3]; at 11.0 µM -1% | [3]; at 33.0 µM 5% | [4]; at 1.2 µM 7% | [4]; at 3.7 µM 2% | [4]; [17] 11% | [4]; at 11.0 µM 6% | [4]; at 33.0 µM 2% | [4]; [18] 37% | [4]; at 50.0 µM 57.9% | [5]; at 1.2 µM 5% | [5]; at 3.7 µM -1% | [5]; [17] -17% | [5]; at 11.0 µM -2% | [5]; at 33.0 µM 5% | [5]; [18] 11% | [5]; at 50.0 µM 50.5% | [6]; at 1.2 µM 6% | [6]; at 3.7 µM -9% | [6]; at 11.0 µM -5% | [6]; at 33.0 µM -13% | [7]; [17] -2% | [7]; [18] 60% | [8]; at 1.2 µM 4% | [8]; at 3.7 µM 1% | [8]; at 11.0 µM 3% | [8]; at 33.0 µM 7% | [9]; [17] -4% | [9]; [18] 54% | [10]; at 1.2 µM -6% | [10]; at 3.7 µM -1% | [10]; [17] 13% | [10]; at 11.0 µM 11% | [10]; at 33.0 µM 0% | [10]; [18] 44% | [10]; at 50.0 µM 40.4% | [11]; at 1.2 µM 8% | [11]; at 3.7 µM -2% | [11]; at 11.0 µM -4% | [11]; at 33.0 µM 0% | [12]; at 1.2 µM 2% | [12]; at 3.7 µM 0% | [12]; at 11.0 µM 0% | [12]; at 33.0 µM 6% | [13]; at 1.2 µM 3% | [13]; at 3.7 µM 2% | [13]; at 11.0 µM 1% | [13]; at 33.0 µM 8% | [14]; [17] -9% | [15]; at 1.2 µM -8% | [15]; at 3.7 µM -3% | [15]; at 11.0 µM 3% | [15]; at 33.0 µM 18%
active: [1]; at 100.0 µM 99% | [3]; at 100.0 µM 99% | [4]; at 100.0 µM 99% | [5]; at 100.0 µM 99% | [6]; at 100.0 µM 99% | [7]; at 50.0 µM 97.8% | [8]; at 100.0 µM 99% | [9]; at 50.0 µM 70.5% | [10]; at 100.0 µM 99% | [11]; at 100.0 µM 99% | [12]; at 100.0 µM 99% | [13]; at 100.0 µM 99% | [14]; [18] 75% | [14]; at 50.0 µM 95.8% | [15]; at 100.0 µM 99%

COc1ccccc1NC(=O)c1ccc(Cl)cc1
active: [9]; [18] 75%
inactive: [1]; at 1.2 µM 0% | [1]; at 3.7 µM 3% | [1]; at 11.0 µM 4% | [1]; at 33.0 µM 5% | [1]; at 100.0 µM 1% | [16]; at 1.2 µM -1% | [16]; at 3.7 µM 1% | [16]; at 11.0 µM 1% | [16]; at 33.0 µM 0% | [16]; at 100.0 µM -1% | [3]; at 1.2 µM -2% | [3]; at 3.7 µM -1% | [3]; at 11.0 µM 0% | [3]; at 33.0 µM -2% | [3]; at 100.0 µM -10% | [4]; at 1.2 µM 3% | [4]; at 3.7 µM 5% | [4]; [17] -13% | [4]; at 11.0 µM 8% | [4]; at 33.0 µM 6% | [4]; [18] 12% | [4]; at 50.0 µM 17.6% | [4]; at 100.0 µM 8% | [5]; at 1.2 µM -5% | [5]; at 3.7 µM -5% | [5]; [17] -6% | [5]; at 11.0 µM -7% | [5]; at 33.0 µM -6% | [5]; [18] -14% | [5]; at 50.0 µM 11.1% | [5]; at 100.0 µM -4% | [6]; at 1.2 µM 0% | [6]; at 3.7 µM -1% | [6]; at 11.0 µM 0% | [6]; at 33.0 µM 1% | [6]; at 100.0 µM 0% | [7]; [17] 3% | [7]; [18] 7% | [7]; at 50.0 µM 20.8% | [9]; [17] 23% | [9]; at 50.0 µM 16.9% | [12]; at 1.2 µM 0% | [12]; at 3.7 µM 1% | [12]; at 11.0 µM 4% | [12]; at 33.0 µM 3% | [12]; at 100.0 µM 3% | [13]; at 1.2 µM 0% | [13]; at 3.7 µM 1% | [13]; at 11.0 µM 2% | [13]; at 33.0 µM 3% | [13]; at 100.0 µM 2% | [14]; [17] -6% | [14]; [18] 11% | [14]; at 50.0 µM 0.15% | [15]; at 1.2 µM 3% | [15]; at 3.7 µM 3% | [15]; at 11.0 µM 1% | [15]; at 33.0 µM 3% | [15]; at 100.0 µM 2%
